The text below walks through data of PubChem BioAssay (Tox21).

Structures are written as SMILES. Results filed as inconclusive are left out. A call without a number means that no potency is given here. Calls of active or inactive are those of the source. The call rests on the fitted dose curve; in most records, active means well fitted activation curve with a large enough effect in the signal ratio in the repeat runs (not every such curve was filed as active); inconclusive means weak or mixed curves; inactive means flat fitted curve, though single readings scatter; the % refers to the signal ratio.
Potency means the concentration at half of the fitted maximal effect.

The nature of the experiment: qHTS assay to identify small molecule agonists of H2AX (AID 1224845). The following applies: CHO-K1 phospho-H2AX Ser139 HTRF, 3 h; series mostly up to 154 µM. From the text:
National Center for Advancing Translational Sciences [NCATS]
NIH Chemical Genomics Center [NCGC]
U.S. Environmental Protection Agency [EPA]
National Institutes of Environmental Health Sciences [NIEHS]
National Toxicology Program [NTP]
U.S. Food and Drug Administration [FDA]
HTRF phospho-H2AX (Ser139) assay (Cisbio Bioassays, US) enables the quantitative detection of the histone variant H2AX when phosphorylated on serine 139. When double-stranded DNA breaks, either by ionizing radiation or endogenous physiological processes, H2AX becomes phosphorylated at Ser139. This phospho-Ser139 serves as a sensitive biomarker for the detection of such breaks, localizing the site of DNA repair. So, HTRF phospho-H2AX Ser139 is a pertinent assay to study genome stability, the cell cycle, DNA repair, and it serves as a biomarker for cancer, and to understand aging. Wild type CHO-K1 cells were used to identify the inducers of Phospho-H2AX Ser 139 from the Tox21 10K compound collections.
Tox21 Assay Protocol Summary:
The CHO-K1 cells suspended in culture medium containing 10% FBS were dispensed at 1000 cells/ 3 ul/well in 1536-well white wall/solid bottom plates (Greiner Bio-One North America, NC) using a Multidrop Combi (Thermo Fisher Scientific Inc., Waltham, MA). After the assay plates were incubated at 37C overnight, 23 nl of compounds at 15 concentrations (from 5-48 columns) or positive control (from 1 to 4 columns) were transferred to the assay plates using a Pintool station (Wako, San Diego, CA) into each well resulting in a final DMSO concentration of 0.76%. After 3hr incubation at 37C, 1 uL/well Supplemented Lysis buffer (diluted 100 fold blocking reagent in lysis buffer) (HTRF Phospho-H2A.X (S139) Assay kit from Cisbio US Inc., Bedford, MA) was added using a Flying Reagent Dispenser (FRD) (Aurora Discovery, CA). After 10sec spin at 1000 rpm in a plate centrifuge, the assay plates were incubated at room temperature for 30 min. Then followed by the addition of 1 uL/well detection buffer (containing a mixture of two antibodies, one labeled with cryptate, Anti pH2AX (S139)-K and another labeled with d2, Anti H2AX-d2) using FRD. After incubation at room temperature for 24 hr, the time resolved fluorescence at excitation 320 nm and emissions at 665 nm and 620 nm was measured using an Envision plate reader (PerkinElmer, Waltham, MA).
`NCc1cccnc1`: the Potency result was “inactive”.
To `C[C@]12CCC(=O)C(O)=C1CC[C@@H]1[C@@H]2CC[C@]2(C)C(=O)CC[C@@H]12` belongs “inactive”; to `CCCCC(CC)COC(=O)c1ccc(C(=O)OCC(CC)CCCC)c(C(=O)OCC(CC)CCCC)c1` (stereo not given), “inactive”.
As to `N#CCCCl`, the Potency result was “inactive”.
Consider `C#CCOS(=O)OC1CCCCC1Oc1ccc(C(C)(C)C)cc1` (stereo not given), for which the Potency entry was “inactive”.
Take `CCCCN(CC)c1c([N+](=O)[O-])cc(C(F)(F)F)cc1[N+](=O)[O-]`: the Potency result is “inactive”.
For the molecule `Cc1c(COC(=O)[C@@H]2[C@H](/C=C(\Cl)C(F)(F)F)C2(C)C)cccc1-c1ccccc1`, the Potency entry is “inactive”.
For `Nc1ccc(-c2ccccc2)cc1`, the Potency result was “inactive”.
As for `c1ccc(P(c2ccccc2)c2ccccc2)cc1`, the Potency entry was “inactive”.
For the molecule `Nc1c(Cl)cc([N+](=O)[O-])cc1Cl`, the Potency result was “inactive”.
To `OCC(O)CO` belongs “inactive”; to `Oc1ccc(-c2ccccc2)cc1`, “inactive”.
In the case of `NC(=S)Nc1ccccc1`, the Potency entry is “inactive”.
To `Clc1nc(Cl)nc(Cl)n1` belongs “inactive”; to `O=P(Oc1ccccc1)(Oc1ccccc1)Oc1ccccc1`, “inactive”.
For `CNC(=O)N(C)c1nnc(C(C)(C)C)s1`, the Potency entry was “inactive”.
Consider `CCCCCCCCOC(=O)c1ccccc1C(=O)OCCCCCCCC`, for which the Potency result is “inactive”.
On to `S=C1NCCN1`, for which the Potency entry was “inactive”.
Turning to `CC(C)NC(C)C`, the Potency entry was “inactive”.
To `Oc1cc(Cl)ccc1Cl` belongs “inactive”.
With `CCCCCCCCCCCOC(=O)c1ccccc1C(=O)OCCCCCCCCCCC`, the Potency result was “inactive”.
In the case of `C1=Cc2cccc3cccc1c23`, the Potency result was “inactive”.
To `Nc1ccc(Cl)c(Cl)c1` belongs “inactive”.
Consider `N#Cc1cc(Br)c(O)c(Br)c1`, for which the Potency result was “inactive”.
To `O=C(CCl)c1ccccc1` belongs “inactive”; to `CCOC(=S)S`, 28.4 µM (active).
To `O=[N+]([O-])c1cccc2ccccc12` belongs “inactive”; to `Cc1ccc(OP(=O)(Oc2ccc(C)cc2)Oc2ccc(C)cc2)cc1`, “inactive”.
`CCN(N=O)C(N)=O`: the Potency result was “inactive”.
In the case of `Cc1cccc(N)c1N`, the Potency entry is “inactive”.
On to `CN(C)C(=O)Nc1ccc(Cl)cc1`, for which the Potency entry is “inactive”.
Regarding `O=S(=O)(Oc1ccc(Cl)cc1)c1ccc(Cl)cc1`, the Potency entry was “inactive”.
With `c1nc[nH]n1`, the Potency entry was “inactive”.
For the molecule `Nc1ccc(Cl)cc1N`, the Potency result was “inactive”.
For `CCOC(=O)C(C)OC(=O)c1cc(Oc2ccc(C(F)(F)F)cc2Cl)ccc1[N+](=O)[O-]` (stereo not given), the Potency result is “inactive”.
To `CCOP(=S)(OCC)O/N=C(\C#N)c1ccccc1` belongs “inactive”.
Regarding `COP(=S)(OC)Oc1cc(Cl)c(Cl)cc1Cl`, the Potency result was “inactive”.
`c1cc(OCC2CO2)ccc1Cc1ccc(OCC2CO2)cc1` (stereo not given): the Potency entry was “inactive”.
In the case of `COc1ccc(C=O)cc1`, the Potency entry was “inactive”.
Take `C=C(C)[C@H]1Cc2c(ccc3c2O[C@@H]2COc4cc(OC)c(OC)cc4[C@@H]2C3=O)O1`: the Potency entry was “inactive”.
